Bioassay records (PubChem BioAssay)
Pf growth 48h: inhibits P. falciparum growth in the first generation, 48 h; P. falciparum luciferase growth in erythrocytes, 48 h; Potency, µM (highest dose often 28.7 µM), for inactives: at the top dose activity change, negative = inhibition, usual class: inhibitors; actives 5.9% (n = 310,000); AID 504832; note: % is set by controls: 0 for no effect and ±100 for the full control effect
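Compounds are pin-transferred into medium, infected erythrocytes (2% hematocrit, 0.1% parasitemia final) are added, and plates sit one parasite generation at 37 C in 5% CO2. Detection reagent is then added and luminescence measured.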
SARS PLP yeast: inhibitors of SARS-CoV papain-like protease in yeast; actives 0.19% (n = 330,000); Potency, µM (highest dose often 32.9 µM), for the others: at the top dose activity, positive = growth rescue, usual class: activators; S. cerevisiae expressing SARS-CoV PLpro, growth rescue; AID 485353; calls by dose curve; note: 0% is about no effect; nearly all actives have a fitted effect of over 55% in size
Pf growth 96h: P. falciparum growth inhibition at 96 hours | actives 6.9% (n = 320,000) | P. falciparum luciferase reporter growth, 96 h | Potency, µM (series often up to 28.7 µM), for the others: at the highest dose activity change, negative = inhibition, most hits filed as inhibitors; note: % is set by controls: 0 for no effect and ±100 for the full control effect
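Infected RBCs, 2% Hct / 0.05% parasitemia final; luciferase-reporter P. falciparum; cpd 96 h, 37 C, 5% CO2; luciferase detection reagent; luminescence.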
NS1 inh: blocks influenza NS1 protein function; Potency, µM (titrated, usually from 46.1 µM), for the others: at the highest dose activity, positive = more growth; actives 0.4% (n = 270,000); AID 2326; calls by dose curve; note: actives are rising curves; nearly all actives have a fitted effect of over 50% in size
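Recovery from NS1-induced slow growth read by OD600 in budding yeast switched to galactose assay medium (pH 6.0, -URA) at 1:100 dilution. Compound 23 nl per well; the matching strain lacking NS1 serves as control.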
* marks the source's active call; other numbers are inactive results; ? = inconclusive; . = no result shown; [ ] = dose if it differs, or a comment. Only some compounds are listed: those with a hit (about 10% of all), similar ones and a draw of the others. Unless noted, calls come from the whole dose curve; as a rule, active = well fitted inhibition curve with a large enough effect; inconclusive = small, poorly fitted or top-dose-only effect, or another doubt; inactive = no such curve, though single readings can be large or run the other way. Potency is the fitted concentration of half-maximal effect.

SMILES | Pf growth 48h | SARS PLP yeast | Pf growth 96h | NS1 inh
CCN1CCN(Cc2ccc(C)cc2)CC1 | 4% | 11% | 5.2µM* | 1%
CN1CCN(c2cc(-c3cc(O)c4ncccc4c3)ccn2)CC1 | 12µM* | 1% | ? | .
CCc1cc2c(-c3ccccc3)cc(=O)oc2cc1OC(C)C(=O)NCC1CCC(C(=O)O)CC1 (stereo unspecified) | ? | 3% | 9.3µM* | 8%
Cc1occc1-c1nnc(SCC(=O)c2ccc(F)cc2)n1Cc1ccco1 | -15% | 1% | . | -2%
CC(C)C(NC(=O)c1ccco1)C(=O)NCC(c1ccco1)N1CCCCC1 (stereo unspecified) | ? | -2% | 2.1µM* | -13%
COc1ccc(Cl)cc1NC(=O)CC1S/C(=N/N=C2CCCCCC2)NC1=O (stereo unspecified) | ? | -3% | 13µM* | ?
Cc1ccc(Cc2c(C)nc3nc(SCC(=O)NCCCN4CCCCCC4)nn3c2C)cc1 | ? | 2% | 10µM* | 16%
Cc1ccc(NC(=O)C2SC(=Nc3ccccc3)C(C(=O)Nc3ccc(Cl)cc3)=C2N)cc1 (stereo unspecified) | ? | 0% | ? | 9%
CCOC(=O)C1CCCN(CCC(=O)Nc2cc(OC)ccc2OC)C1 (stereo unspecified) | -123% | -1% | ? | -14%
O=C1/C(=C/c2cccnc2)CCC/C1=C\c1cccnc1 | 10µM* | -126% | 13µM* | -38%
Cc1noc(C)c1S(=O)(=O)N(C)C[C@H]1Oc2ccc(NS(=O)(=O)c3cn(C)cn3)cc2C(=O)N([C@H](C)CO)C[C@@H]1C | . | 0% | . | .
O=C(NCC1CCN(Cc2ccccc2F)CC1)Nc1cc(F)ccc1F | ? | -3% | 0% | 8%
COc1cc(OC)cc(C(=O)N[C@H](C(=O)NC23CC4CC(CC(C4)C2)C3)C(C)C)c1 | 10µM* | -6% | . | -1%
CCOc1cc(C2C(C#N)=C(N)OC(C)=C2C(C)=O)c(Br)c(Br)c1OC(C)C (stereo unspecified) | 3.3µM* | -17% | 8.3µM* | -2%
Nc1c(C(=O)NC2CC2)c2nc3ccccc3nc2n1-c1ccc2c(c1)OCO2 | 1% | 13% | ? | -52%
CN(Cc1nc2ccccc2n1C)S(=O)(=O)c1ccc(F)cc1 | 23% | 5% | 4.7µM* | -5%
COCCCNC(=O)c1ccc(N2CCOCC2)c(NS(=O)(=O)c2ccc(OC)cc2)c1 | -14% | ? | . | -1%
CC1CCCCC1NC(=O)c1cc2c(=O)n3ccccc3nc2n1C (stereo unspecified) | 0% | 15% | 2.3µM* | 3%
Cc1sc2ncnc(N3CCCCC3)c2c1C | 0% | 7% | . | -46%
Cn1c(=O)c2ncn(CC(=O)Nc3cccc(-c4nc5ccccc5s4)c3)c2n(C)c1=O | 171% | 2% | 31% | -59%
COc1ccc(C=Nc2c(O)ccc3ccccc23)cc1OC | . | . | . | -1%
COc1ccccc1CNC(=O)C1CCN(S(=O)(=O)c2ccc3c(c2)OCCCO3)CC1 | -8% | -3% | ? | 1%
COc1cc(-c2c(C#N)c(N)nc3[nH]c(=S)[nH]c(=O)c23)ccc1O | . | -2% | 26% | 7%
COc1ccc(C2C=C(C34CC5CC(CC(C5)C3)C4)NC(=S)N2)cc1 (stereo unspecified) | 9.3µM* | -42% | 12µM* | -5%
CN(CC(=O)Nc1ccc(Cl)c(Cl)c1)C(=O)CNC(=O)Cc1ccccc1 | 18% | -8% | -17% | .
SMILES | Pf growth 48h | SARS PLP yeast | Pf growth 96h | NS1 inh
Cc1ccc(SCC(=O)N/N=C/c2ccco2)cc1 | ? | -9% | ? | -18%
COc1ccccc1-c1c(C)oc2c(CN3CCN(C)CC3)c(O)ccc2c1=O | -18% | 13% | -17% | 3%
CC1(C)Cc2c(c(=S)nc(-c3ccccc3)n2CCOCCO)CO1 | 6% | -8% | -36% | -13%
CCOC(=O)c1c(C)n(C)c2ccc(O)c(CN3CCN(C)CC3)c12 | 1% | 0% | 0%[5.75 µM] | 10%
CCOC(=O)N1CCN(C(=O)C2CC(=O)N(c3ccc(OC)cc3)C2c2ccc(OC)cc2)CC1 (stereo unspecified) | 9.3µM* | -1% | ? | -3%
CCOc1ccc(S(=O)(=O)N(CC)CC(=O)NCc2cccnc2)cc1 | 8% | 2% | 12µM* | -8%
COc1ccc(C(C)=O)cc1CSc1nnc(Nc2c(C)cccc2C)s1 | ? | 21% | 9.3µM* | -6%
CC(=O)Oc1ccc(C(=O)N2c3ccccc3NC(=O)C2C)cc1 (stereo unspecified) | -8% | -2% | -16% | -2%
